# Measurements from PubChem BioAssay (NCI).
# The panel holds about 83,000 compounds, 20% with a hit somewhere; the sample as a whole holds those more often.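 Interpretation: 100, growth as untreated; towards 0, rising growth inhibition; 0, no net growth; 0 to -100, cell death. Compounds scoring below 10 were considered active.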 Unmarked numbers belong to inactive results. Active and inactive are the calls of the source.
# Tested on: NCI-H322M lung
# Assay: NCI-60 one-dose screen, 48 h (100 = growth as untreated, 0 = no growth, -100 = all killed)
# Conditions: 10 µM unless noted
# Procedure: Growth inhibition of the NCI-H322M human Non-Small Cell Lung tumor cell line is measured as a screen for anti-cancer activity. Cells are grown in 96 well plates and exposed to the test compound for 48 hours. Compounds are tested at a single concentration, which is 10^-5 M for most compounds. The reported endpoint is percent growth (GI% or GIPRCNT), where numbers from 0 - 100% represent growth inhibition, and numbers from -100% - 0 represent cell death. For example, a value of 40 represents 60% growth inhibition. A value of 0 means no net growth occurred over the course of the experiment. A value of -40 indicates 40% of cells at the beginning of the experiment died by the end of the experiment. A value of -100 means all cells are dead at the end of the experiment.
# NCI-60 Human Tumor Cell Lines Screen was performed using the standard one-dose NCI protocol, which is described in more detail at https://dtp.cancer.gov/discovery_development/nci-60/default.htm.
# Compounds with GIPRCNT values below 10 were considered active. Activity score was based on GIPRCNT using the following formula: […]
# Score is 0 for GIPRCNT values of 100 or above, 50 for GIPRCNT values of 0, and 100 for GIPRCNT values of -100.
row,SMILES,growth
1,NC(=O)CCC(C(=O)O)N1C(=O)c2ccc(O)cc2C1=O (stereo not given),112%
2,Cc1ccc(-n2c(=S)[nH]c3sc4c(c3c2=O)CCC(=O)C4)cc1,89.5%
3,O=C(c1ccccc1)C1C(=O)N2C(=S)N(c3ccccc3)C(=O)C2C1c1ccc(Cl)cc1 (stereo not given),94.6%
4,Cc1c(-n2nnc(-c3nc4ccccc4s3)c2N)c(=O)n(-c2ccccc2)n1C,100%
5,CCOC(=O)c1c(C)nc2c(c1N)CC(=O)N2Cc1cc(F)cc(Cl)c1,107%
6,C#CCn1cnc2c(Nc3cccc(NC(=O)C=C)c3)ncnc21,103%
7,O=C(NCCCN1CCOCC1)c1cccc(N2C(=O)/C(=C/c3ccc(F)cc3)SC2=S)c1,104%
8,CCCCCC(=O)OCC(=O)O[C@@H]1C[C@]2(C(C)C)O[C@@]1(C)[C@@H]1CC[C@@H](C)[C@H]1[C@@H]2OC(=O)/C=C/c1ccccc1,84.6%
9,CCOc1nc(-c2ccccc2)cc2c(O)c(C(=O)NN)[nH]c(=O)c12,104%
10,COc1ccccc1NC(=O)Cn1cc(CN2CCN(c3ccnc4cc(Cl)ccc34)CC2)nn1,95.1%
11,C=C(CNCCc1ccc(O)cc1)[C@@H]1CC[C@]2(CO)CC[C@]3(C)[C@H](CC[C@@H]4[C@@]5(C)CCC(NCCO)C(C)(C)[C@@H]5CC[C@]43C)[C@@H]12 (stereo not given in full),-24.5% (active)
12,CCN1CCN(c2cc(C(=O)Nc3nc(-c4cc(OC)c(OC)c(OC)c4)cs3)cc(C(F)(F)F)c2)CC1,78%
13,O=C(c1cc2ccccc2o1)c1nn(-c2ccccc2)/c(=N/N=Cc2cn(-c3ccccc3)nc2-c2cc3ccccc3oc2=O)s1,92%
14,C/C(=N/O)c1ccc(F)cc1,111%
15,CS(=O)(=O)Nc1cc(-c2ccc3ncnc(Nc4c(Cl)ccc5c4OCO5)c3c2)cnc1Cl,-39% (active)
16,Cc1ccc(-c2nc(/C=C3/C(=O)Nc4ccccc43)c3ccccn23)cc1,88%
17,COc1ccc(/C(C)=C(/c2ccc(OCCCN(C)C)cc2)c2ccc(OC(=O)Cc3ccccc3)cc2)cc1,98.3%
18,COC(=O)[C@H]1CCCN1C[C@@H](O)CN1C(=O)/C(=C\c2cc(OC)c(OC)c(OC)c2)c2ccccc21,106%
19,CS(=O)(=O)c1cccc(-c2c(-c3cccc(OS(N)(=O)=O)c3)nc3sccn23)c1,98.2%
20,COc1cc(-c2cc(-c3ccc(N(C)C)cc3)nc(N3CCC(O)CC3)c2C#N)cc(OC)c1OC,25.8%

row,SMILES,growth
1,C=C(C)[C@@H]1CC[C@]2(C)[C@H](CC=C3[C@@H]4[C@H](C)[C@@H](C)CC[C@]4(CO)CC[C@]32C)[C@@]1(C)CCCN,43.7%
2,N#Cc1cnc(NCCc2ccncc2)nc1-n1cnc2ccccc21,35%
3,CC[C@]12C=CCN3CC[C@@]4(c5cc(NC(=O)CCC(=O)OCc6cn(Cc7ccc(F)cc7)nn6)c(OC)cc5N(C)[C@H]4[C@@](O)(C(=O)OC)[C@@H]1OC(C)=O)[C@@H]32,94.3%
4,CCNC(=O)c1[nH]cc(-c2ccccc2)c1-c1cc(OC)c2c(c1OC)OCO2,93.7%
5,Cn1c(=O)c2c(nc(NC3=NS(=O)(=O)c4ccccc43)n2CC(=O)N2CCc3ccccc32)n(C)c1=O,100%
6,N#CC1CCc2c(c(-c3cn[nH]c3C(F)(F)F)nc3c(F)cc4[nH]ncc4c23)C1 (stereo not given),30.8%
7,COC(=O)/C(CCC=C(C)C)=C1\[C@@H](OC(C)=O)C[C@@]2(C)[C@H]1C[C@@H](O)[C@H]1[C@@]3(C)CC[C@H](NCCN)[C@@H](C)[C@@H]3CC[C@@]12C,83.5%
8,C1=CN2CC(c3ccccc3)=NNC2c2ccccc21 (stereo not given),86.1%
9,CC(C)N1CN2C(=S)NC3C2N(C1)C(=S)N3C (stereo not given),104%
10,CCCc1cc(NC)nc(S(=O)(=O)CC)n1,106%
11,COc1ccc(/C=C2\C(=O)N=C3N2NC(c2cc(Br)ccc2O)C=C(C)N3c2ccccc2)cc1 (stereo not given),97.3%
12,C=C1C(=O)O[C@H]2[C@H]1CC/C(COC(=O)NCc1ccc(Cn3c(=O)sn(CCI)c3=O)cc1)=C\CC[C@@]1(C)O[C@@H]21,96.4%
13,CC(C)N1CCN(Cc2ccc3c(NNC(=O)c4ccccc4)nc4cc(F)ccc4n23)CC1,29.3%
14,COc1ccc2nc3ccc(OC)cc3c(SCCCN)c2c1,114%
15,O=C1/C(=C/c2ccccc2Br)COc2ccc(O)c(O)c21,33.3%
16,Cc1ccccc1NC(=O)c1sc2nc(C)c(C(=O)/C=C/c3ccccc3)cc2c1N,55.5%
17,O=C(CCCCC1CCSS1)Nc1ncnc2n[nH]c(-c3ccc(Oc4ccccc4)cc3)c12 (stereo not given),79.5%
18,CCCCCCCCn1ccc2cc(NC(=O)Cn3cc(CN4CCCCC4)nn3)ccc21,17.6%
19,O=C(CI)NC1Oc2ccccc2-c2oc(=O)c(-c3ccccc3)cc21 (stereo not given),105%
20,N#Cc1c(-c2ccccc2)cc(-c2ccccc2)n(CCCCCC(=O)Nc2ccccc2N)c1=O,81.5%
